The structures appear in SMILES notation. Results filed as inconclusive are left out. Calls of active or inactive are those of the source. Calls follow the shape of the dose curve; as a rule, active = well fitted cell-killing curve with a large enough effect; inconclusive = small, poorly fitted or top-dose-only effect; inactive = flat fitted curve, though single readings scatter.

The values that follow come from PubChem BioAssay (NCATS).
% is scaled to controls: 0 for no effect and ±100 for the full control effect; potency is read from the fitted curve at half-maximal effect.

This assay is described as follows: qHTS of pediatric cancer cell lines to identify multiple opportunities for drug repurposing: Primary screen for Rh18 cells (AID 1347102). Also: nearly all actives have a fitted effect of over 65% in size. To be noted: Rh18 rhabdomyosarcoma viability, CellTiter-Glo luminescence, 48 h; series mostly up to 46 µM; activity change, negative = cytotoxic: at the top concentration. An excerpt:
Drug repurposing or repositioning has been offered as a strategy for drug development in oncology programs. This approach has special potential for childhood cancers and other rare or orphan diseases, where the expected return on new drug development has been a disincentive to pharmaceuticals.
In this project we exploit the poly-pharmacology of drugs to discover new indications via phenotypic screening of a panel of 19 well-characterized cell lines derived from solid tumors seen in children and adolescents. The goal is to identify approved drugs with previously unrecognized anticancer properties that has the potential to reveal new mechanisms and biological processes involved in carcinogenesis or drug resistance. We employed a titration-based paradigm (quantitative high-throughput screening or qHTS), where all compounds were tested at multiple concentrations for their effect on cell viability. Concentration-response curves (CRCs) were derived directly from the primary screen, and both potency and efficacy values were used to identify compounds with robust bioactivity profiles. We screened the NIH Chemical Genomics Center (NCGC) Pharmaceutical Collection (NPC) and Mechanism Interrogation Plate (MIPE) small molecule collections of approved and investigational compounds against these cell lines; and measured metabolically active cells after 48 hours of compound treatment as a proxy for cell viability.
Assay Submitter: Nathalia J. Martinez, National Center for Advancing Translational Sciences, National Institutes of Health, Rockville, MD, USA; email: natalia.martinez@nih.gov
[1] Shen, M et al. Quantitative high-throughput phenotypic screening of pediatric cancer cell lines identifies multiple opportunities for drug repurposing. Oncotarget 2017 Dec 19;9(4):4758-4772. PMID 29435139.
The cells were obtained from University of North Carolina (UNC), Pediatric Preclinical Testing Program (PPT), and Coriell Institute (CI).
qHTS cell viability assay:
Cells were assayed in growth media at a density of 500-1,000 cells/well. Five microliters of cells were dispensed into 1,536-well, white, solid-bottom, TC-treated plates (Greiner Bio One) using a multidrop dispenser and incubated at 37 degrees C, 5% CO2, under a humidified atmosphere for 5 hours. Twenty-three nanoliters of compounds and controls (neutral control DMSO or positive control bortezomib at final concentration of 2.3 µM) were subsequently transferred by Kalypsys pintool. For primary screens, the MIPE collection was tested at 11-point dilutions (final concentrations range from 0.78 nM to 46 µM) and the NPC collection at 8-point dilutions (final concentrations range from 0.59 nM to 46 µM). Compounds tested in follow-up screens were assayed at 11-point dilutions. Cells were incubated for 48 hours, followed by addition of 3 µL of CellTiter-Glo (Promega). After a 15 min incubation at room temperature, samples were analyzed for luminescence intensity using a ViewLux High-throughput CCD imager equipped with clear filters.
On to `COc1cc2nccc(Oc3ccc(NC(=O)Nc4cc(C)on4)c(Cl)c3)c2cc1OC`, for which the Potency is 18.7 µM (active).

Take `C=C1[C@H](n2cnc3c(=O)[nH]c(N)nc32)C[C@H](O)[C@H]1CO`: the “activity change, negative = cytotoxic” value is 5.89% (inactive).

With `CN1C(=O)C(Cc2c[nH]c3ccccc23)NC1=S` (stereo not given), the “activity change, negative = cytotoxic” value is -3.62% (inactive).

`Cc1cc2c(cc1C1(c3ccc(C(=O)O)cn3)CC1)C(C)(C)CCC2(C)C`: the “activity change, negative = cytotoxic” value was -6.51% (inactive).

With `CCCCC(F)(F)[C@@]1(O)CC[C@H]2[C@H](CC(=O)[C@@H]2CCCCCCC(=O)O)O1`, the “activity change, negative = cytotoxic” value was 24% (inactive).

In the case of `CC(C)CN(C[C@@H](O)[C@H](Cc1ccccc1)NC(=O)O[C@H]1CO[C@H]2OCC[C@H]21)S(=O)(=O)c1ccc(N)cc1`, the “activity change, negative = cytotoxic” value is -20% (inactive).

Consider `CCCCC(C=O)NC(=O)C(CC(C)C)NC(=O)OCc1ccccc1` (stereo not given), for which the “activity change, negative = cytotoxic” value is -22.3% (inactive).

Take `CN1CCN2c3ncccc3Cc3ccccc3C2C1` (stereo not given): the “activity change, negative = cytotoxic” value was 1.81% (inactive).

Consider `O=C(O)c1ccc(O)c2ncc(N3CCOCC3)cc12`, for which the “activity change, negative = cytotoxic” value is 5.81% (inactive).

For the compound `CC1(C)[C@H]2CC[C@]3(C)[C@@H](C(=O)C=C4[C@@H]5C[C@@](C)(C(=O)O)CC[C@]5(C)CC[C@]43C)[C@@]2(C)CC[C@@H]1O`, the “activity change, negative = cytotoxic” value was -8.08% (inactive).

On to `CN1CCN(c2cccc(Nc3nc4c(-c5ccc(S(C)(=O)=O)cc5)cccn4n3)c2)CC1`, for which the Potency was 18.7 µM (active).

Take `CN1N=C(N)c2cn([C@@H]3O[C@H](COP(=O)(O)O)[C@@H](O)[C@@H]3O)c3ncnc1c23`: the Potency was 9.35 µM (active).

For the compound `O=C(Nc1ncc(SCCN2CCCC2)s1)[C@]1(c2ccc(S(=O)(=O)C3CC3)cc2)C[C@@H]1C1CCCCC1`, the Potency is 20.9 µM (active).

For `COc1ccc(C=CC(=O)Nc2ccccc2C(=O)O)cc1OC`, the “activity change, negative = cytotoxic” value is -1.95% (inactive).

Turning to `CN[C@H]1[C@@H](O[C@@H]2[C@H](O[C@@H]3[C@@H](O)[C@@H](O)[C@@H](N=C(N)N)[C@@H](O)[C@@H]3N=C(N)N)O[C@H](C)[C@@]2(O)C=O)O[C@@H](CO)[C@@H](O)[C@H]1O`, the activity change, negative = cytotoxic is 1.83% [at 9.22 µM] (inactive).

With `CCNC(=O)c1noc(-c2cc(C(C)C)c(O)cc2O)c1-c1ccc(CN2CCOCC2)cc1`, the Potency was 0.0935 µM (active).

Consider `c1ccc(CNc2nc(N3CCOc4ccccc43)nc3c2CCCC3)cc1`, for which the “activity change, negative = cytotoxic” value is 3% (inactive).

Take `C[C@H](c1ccc(F)cc1CCCC(=O)O)N(c1cc(F)ccc1F)S(=O)(=O)c1ccc(Cl)cc1`: the “activity change, negative = cytotoxic” value is -14.3% (inactive).

With `O=C(NC[C@H](O)CO)c1ccncc1Nc1ccc(I)cc1F`, the Potency was 10.5 µM (active).

As to `CO[C@H]1C=CO[C@@]2(C)Oc3c(C)c(O)c4c(O)c(c(C=NN5CCN(C)CC5)c(O)c4c3C2=O)NC(=O)C(C)=CC=C[C@H](C)[C@H](O)[C@@H](C)[C@@H](O)[C@@H](C)[C@H](OC(C)=O)[C@H]1C`, the activity change, negative = cytotoxic is -3.68% [at 9.22 µM] (inactive).

Regarding `Cc1nc(NC(=O)N2CCC[C@@H]2C(N)=O)sc1-c1csc(C(C)(C)C)n1`, the Potency is 7.43 µM (active).

With `Cc1cccc(Nc2nc(N[C@@H]3CCCC[C@H]3N)ncc2C(N)=O)c1`, the Potency was 20.9 µM (active).

`C[C@H]1O[C@@H](n2cc(F)c(=O)[nH]c2=O)[C@H](O)[C@H]1O`: the “activity change, negative = cytotoxic” value is 7.84% (inactive).

As for `CN1c2ccccc2C(=O)N2CCc3c([nH]c4ccccc34)C21` (stereo not given), the “activity change, negative = cytotoxic” value was 7.19% (inactive).

In the case of `NCC1CCC(C(=O)O)CC1` (stereo not given), the “activity change, negative = cytotoxic” value is -0.29% (inactive).

For the compound `CC1(C)OC2CC3C4CC(F)C5=CC(=O)C=CC5(C)C4C(O)CC3(C)[C@]2(C(=O)CO)O1` (stereo not given in full), the “activity change, negative = cytotoxic” value is 22.1% (inactive).

For `C[C@]12CC[C@@H]3c4ccc(O)cc4CC[C@H]3[C@H]1[C@@H](O)[C@@H](O)[C@H]2O`, the “activity change, negative = cytotoxic” value is 1.9% (inactive).

For the compound `CC1CNc2c(cccc2S(=O)(=O)N[C@@H](CCCN=C(N)N)C(=O)N2CC[C@@H](C)C[C@@H]2C(=O)O)C1` (stereo not given in full), the “activity change, negative = cytotoxic” value is -25.8% (inactive).

As for `NS(=O)(=O)c1cc(Cl)c(Cl)c(S(N)(=O)=O)c1`, the “activity change, negative = cytotoxic” value is 23.7% (inactive).

With `O=c1[nH]c(=O)n([C@H]2C[C@@H](O)[C@@H](CO)O2)cc1C(F)(F)F`, the “activity change, negative = cytotoxic” value was -6.35% (inactive).

In the case of `CC(C)n1c(C=C[C@H](O)C[C@H](O)CC(=O)O)c(-c2ccc(F)cc2)c2ccccc21`, the Potency was 5.9 µM (active).

In the case of `COc1cc(CNC(=O)CCCCC=CC(C)C)ccc1O`, the “activity change, negative = cytotoxic” value is 10.1% (inactive).

`N=C1SC(=Cc2ccc(-c3ccc4c(c3)C(=O)NC4=O)o2)C(=O)N1c1ccc(Br)cc1`: the “activity change, negative = cytotoxic” value is 8.83% (inactive).

On to `C[C@@H]1C[C@H]2[C@@H]3CCC4=CC(=O)C=C[C@]4(C)[C@@]3(F)[C@@H](O)C[C@]2(C)[C@@]1(O)C(=O)CO`, for which the “activity change, negative = cytotoxic” value is 16.5% (inactive).

Take `Fc1ccc(CNc2ncnc3ccc(F)cc23)cc1`: the “activity change, negative = cytotoxic” value is -13.6% (inactive).

For the compound `COc1c(C)c2c(c(O)c1CC=C(C)CCC(=O)O)C(=O)OC2`, the “activity change, negative = cytotoxic” value is -15.5% (inactive).

In the case of `CCNC(=O)[C@H]1O[C@@H](n2cnc3c(N)nc(NCCc4ccc(CCC(=O)O)cc4)nc32)[C@H](O)[C@H]1O`, the “activity change, negative = cytotoxic” value is 6.34% (inactive).

On to `CCCCCCOC(=O)N=C(N)c1ccc(NCc2nc3cc(C(=O)N(CCC(=O)OCC)c4ccccn4)ccc3n2C)cc1`, for which the “activity change, negative = cytotoxic” value is 1.68% (inactive).

For the compound `CCCCC(C)(C)[C@H](O)C=C[C@H]1[C@H](O)CC(=O)[C@H]1CC=CCCCC(=O)O`, the “activity change, negative = cytotoxic” value is 0.601% (inactive).

On to `O=C(O)CCNc1cc(N2CCc3ccccc3CC2)nc(-c2ccccn2)n1`, for which the “activity change, negative = cytotoxic” value was 15.4% (inactive).
